The source of these data is PubChem BioAssay (NCATS).

Records with an inconclusive call do not appear. Values without a mark were called inactive. Calls follow the shape of the dose curve; as a rule, active = well fitted curve in the direction sought with a large enough effect; inconclusive = small, poorly fitted or top-dose-only effect, or another doubt; inactive = no such curve, though single readings can be large; an effect the other way counts as inactive or inconclusive.

Sequence of Protein phosphatase 1D (Homo sapiens) (O15297 whole entry, looked up): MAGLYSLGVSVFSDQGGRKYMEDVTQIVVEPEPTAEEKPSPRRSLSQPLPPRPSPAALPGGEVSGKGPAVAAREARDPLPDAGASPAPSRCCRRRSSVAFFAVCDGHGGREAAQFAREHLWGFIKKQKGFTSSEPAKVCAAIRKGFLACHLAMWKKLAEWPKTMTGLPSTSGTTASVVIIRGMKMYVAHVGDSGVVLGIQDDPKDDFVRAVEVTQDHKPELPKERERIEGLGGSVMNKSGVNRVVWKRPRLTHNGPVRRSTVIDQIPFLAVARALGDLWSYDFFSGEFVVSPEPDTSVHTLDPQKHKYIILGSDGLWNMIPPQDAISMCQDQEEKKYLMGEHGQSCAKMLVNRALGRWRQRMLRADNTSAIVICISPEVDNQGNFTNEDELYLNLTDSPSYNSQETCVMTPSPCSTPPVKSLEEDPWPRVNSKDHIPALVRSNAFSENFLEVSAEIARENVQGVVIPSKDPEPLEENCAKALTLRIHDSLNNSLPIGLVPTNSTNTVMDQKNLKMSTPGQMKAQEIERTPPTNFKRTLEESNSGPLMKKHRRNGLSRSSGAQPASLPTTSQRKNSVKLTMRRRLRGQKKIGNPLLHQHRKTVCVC

The first assay addresses Protein phosphatase 1D (Homo sapiens) (UniProt O15297). Description: RapidFire Mass Spectrometry qHTS Assay for Modulators of WT P53-Induced Phosphatase 1 (WIP1) (AID 1347424).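 Also: amount of dephosphorylated VEPPL-S-QETFS peptide product formed by WIP1; plate controls were DMSO wells for no effect and GSK830371 inhibitor control at 10 µM for full effect.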 The settings on record: WIP1 dephosphorylation of phosphopeptide, RapidFire MS; series mostly up to 63 µM; activity change, negative = inhibition: at the top concentration. The gist of the method: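 WIP1 (10 nM final) was preincubated 1 h at room temperature with compounds in Tris-HCl pH 7.5, 30 mM MgCl2, TCEP, EGTA, BSA; 2 uM VEPPL-pS-QETFS phosphopeptide was added for 5 min, quenched with formic acid, and dephosphorylated product quantified by RapidFire MS.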
(Quantitative high-throughput screening tests each substance at several concentrations.)
In the case of `CC(=O)Oc1ccc2c(c1)CC[C@@H]1[C@@H]2CC[C@]2(C)[C@@H](O)CC[C@@H]12`, the “activity change, negative = inhibition” value is 36%.

Turning to `C#C[C@]1(O)CC[C@H]2[C@@H]3CCC4=CC(=O)CC[C@@H]4[C@H]3CC[C@@]21C`, the “activity change, negative = inhibition” value is 6.11%.

On to `O=C1c2ccccc2C(=O)C1c1ccccc1`, for which the “activity change, negative = inhibition” value is 1.73%.

For `CN1C(CCl)Nc2cc(Cl)c(S(N)(=O)=O)cc2S1(=O)=O` (configuration not stated), the “activity change, negative = inhibition” value is -10.8%.

For `C[C@]12CC[C@H]3[C@@H](CCC4=CC(=O)CC[C@@]43C)[C@@H]1CC[C@@H]2C(=O)CO`, the “activity change, negative = inhibition” value was -0.801%.

In the case of `CCCCOc1ccc(C(=O)CCN2CCCCC2)cc1`, the “activity change, negative = inhibition” value is 10.7%.

For the molecule `COC1=CC(=O)C[C@@H](C)[C@]12Oc1c(Cl)c(OC)cc(OC)c1C2=O`, the “activity change, negative = inhibition” value was 9.41%.

For `CCN(CC)CCNC(=O)COc1ccc(Cl)cc1`, the “activity change, negative = inhibition” value was 13.2%.

For the molecule `CC(=O)OCC(=O)[C@@]12N=C(C)O[C@@H]1C[C@H]1[C@@H]3CCC4=CC(=O)C=C[C@]4(C)[C@H]3[C@@H](O)C[C@@]12C`, the “activity change, negative = inhibition” value was -1.32%.

On to `CC(=O)OCC(=O)[C@@]12OC(C)(C)O[C@@H]1C[C@H]1[C@@H]3C[C@H](F)C4=CC(=O)C=C[C@]4(C)[C@@]3(F)[C@@H](O)C[C@@]12C`, for which the “activity change, negative = inhibition” value is -2.91%.

As for `C/C=C/c1ccc(OC)cc1`, the “activity change, negative = inhibition” value was 38.7%.

Consider `NC(=O)C(=O)N/N=C/c1ccc([N+](=O)[O-])o1`, for which the “activity change, negative = inhibition” value is -4.26%.

Take `CC[N+](CC)(CCNC(=O)C(=O)NCC[N+](CC)(CC)Cc1ccccc1Cl)Cc1ccccc1Cl`: the “activity change, negative = inhibition” value is 10.9%.

Take `CCCCCCCCCCCCCCCC[N+](C)(C)CC`: the “activity change, negative = inhibition” value was 42.1%.

Consider `C[C@@H]1C[C@H]2[C@@H]3CCC4=CC(=O)C=C[C@]4(C)[C@@]3(F)[C@@H](O)C[C@]2(C)[C@H]1C(=O)CO`, for which the “activity change, negative = inhibition” value is -3.98%.

On to `O=C(O)CNC(=O)c1ccccc1`, for which the “activity change, negative = inhibition” value was 4.04%.

For `C[C@]12C=CC(=O)C=C1[C@@H](F)C[C@@H]1[C@@H]2[C@@H](O)C[C@@]2(C)[C@H]1CC[C@]2(O)C(=O)CO`, the “activity change, negative = inhibition” value was -9.46%.

For `C[C@]12C=CC(=O)C=C1CC[C@@H]1[C@@H]2[C@@H](O)C[C@@]2(C)[C@H]1CC[C@]2(O)C(=O)CO`, the “activity change, negative = inhibition” value was -0.511%.

Take `C#C[C@]1(OC(C)=O)CC[C@H]2[C@@H]3CCC4=C[C@@H](OC(C)=O)CC[C@@H]4[C@H]3CC[C@@]21C`: the “activity change, negative = inhibition” value is 30.3%.

As for `COc1ccc(CCN2CCC(Nc3nc4ccccc4n3Cc3ccc(F)cc3)CC2)cc1`, the “activity change, negative = inhibition” value was 58.2%.

As for `C[n+]1c2cc(N)ccc2cc2ccc(N)cc21` (tested in a mixture with another compound), the “activity change, negative = inhibition” value was -12.6%.

`COc1cc(-c2ccc(=O)[nH]n2)ccc1OC(F)F`: the “activity change, negative = inhibition” value was -12.4%.

Consider `CCCCC(=O)O[C@]1(C(=O)CO)CC[C@H]2[C@@H]3CCC4=CC(=O)CC[C@]4(C)[C@H]3[C@@H](O)C[C@@]21C`, for which the “activity change, negative = inhibition” value is 10.5%.

`CCOc1ccc(Cc2nccc3cc(OCC)c(OCC)cc23)cc1OCC`: the “activity change, negative = inhibition” value was 18.4%.

Turning to `CC1=C(C(=O)OC(C)C)C(c2cccc([N+](=O)[O-])c2)C(C(=O)OC2CN(C(c3ccccc3)c3ccccc3)C2)=C(N)N1` (configuration not stated), the “activity change, negative = inhibition” value is 31.6%.

Turning to `COc1ccc(/C=C/C(=O)c2ccc(OC)cc2OC)cc1`, the “activity change, negative = inhibition” value was 18%.

Consider `CCN(CC)CCOc1ccc(C(O)(Cc2ccc(Cl)cc2)c2ccc(C)cc2)cc1` (configuration not stated), for which the “activity change, negative = inhibition” value is 42.5%.

For the molecule `CCCCC1=NC2(CCCC2)C(=O)N1Cc1ccc(-c2ccccc2-c2nn[nH]n2)cc1`, the “activity change, negative = inhibition” value is -3.94%.

Take `CCCCCCCCCCOCC(O)CN` (configuration not stated): the “activity change, negative = inhibition” value was 41.7%.

For the molecule `Cc1ccc(C(=O)C(C)CN2CCCCC2)cc1` (configuration not stated), the “activity change, negative = inhibition” value was -1.58%.

In the case of `Clc1ccc2c(c1)CCc1cccnc1C2=C1CCNCC1`, the “activity change, negative = inhibition” value is 6.14%.

With `CCCN1CCCC[C@H]1C(=O)Nc1c(C)cccc1C`, the “activity change, negative = inhibition” value was -0.671%.

For the molecule `Oc1cc(O)c2c(c1)O[C@H](c1ccc(O)c(O)c1)[C@H](O)C2`, the “activity change, negative = inhibition” value was -17%.

For the molecule `C[C@]12CCC(=O)C=C1CC[C@H]1[C@@H]3CC[C@](O)(C(=O)CO)[C@@]3(C)C[C@H](O)[C@@]12F`, the “activity change, negative = inhibition” value is 7.34%.

On to `CCCCOc1ccc(OCCCN2CCOCC2)cc1`, for which the “activity change, negative = inhibition” value was 13.1%.

For the molecule `COC(=O)CCc1ccc(OCC(O)CNC(C)C)cc1` (configuration not stated), the “activity change, negative = inhibition” value is -10.1%.

The next assay shares this target. Nature of the assay: Rhodamine-PBP qHTS Assay for Modulators of WT P53-Induced Phosphatase 1 (WIP1) (AID 1347425). Also: % of control where 0% means no effect. The note with it: recombinant WIP1, Rhodamine-PBP phosphate fluorescence, real-time; series mostly up to 57.5 µM; activity change, negative = inhibition: at the top concentration. The gist of the method: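 The read-out is the change in Rhodamine-PBP fluorescence (f1 - f0, ex 525/em 598 nm) as Pi is released, read each minute for 11 min. Final reaction: 5 nM WIP1, 10 uM phosphopeptide VEPPL-pS-QETFS, 10 uM Rh-PBP, 50 mM Tris-HCl pH 7.5, 30 mM MgCl2. Compound was preincubated with enzyme for 1 hour at room temperature.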
For the molecule `CC(=O)Oc1ccc2c(c1)CC[C@@H]1[C@@H]2CC[C@]2(C)[C@@H](O)CC[C@@H]12`, the “activity change, negative = inhibition” value is -13.6%.

As for `C#C[C@]1(O)CC[C@H]2[C@@H]3CCC4=CC(=O)CC[C@@H]4[C@H]3CC[C@@]21C`, the “activity change, negative = inhibition” value was 3.05%.

Consider `O=C1c2ccccc2C(=O)C1c1ccccc1`, for which the “activity change, negative = inhibition” value is 0.0772%.

Consider `CN1C(CCl)Nc2cc(Cl)c(S(N)(=O)=O)cc2S1(=O)=O` (configuration not stated), for which the “activity change, negative = inhibition” value was 14.5%.

For `C[C@]12CC[C@H]3[C@@H](CCC4=CC(=O)CC[C@@]43C)[C@@H]1CC[C@@H]2C(=O)CO`, the “activity change, negative = inhibition” value is 14.1%.

For the molecule `CCCCOc1ccc(C(=O)CCN2CCCCC2)cc1`, the “activity change, negative = inhibition” value was 24.7%.

With `COC1=CC(=O)C[C@@H](C)[C@]12Oc1c(Cl)c(OC)cc(OC)c1C2=O`, the “activity change, negative = inhibition” value is 5.48%.

As to `CCN(CC)CCNC(=O)COc1ccc(Cl)cc1`, the “activity change, negative = inhibition” value is 12.2%.

As to `CC(=O)OCC(=O)[C@@]12N=C(C)O[C@@H]1C[C@H]1[C@@H]3CCC4=CC(=O)C=C[C@]4(C)[C@H]3[C@@H](O)C[C@@]12C`, the “activity change, negative = inhibition” value was 14.9%.

With `CC(=O)OCC(=O)[C@@]12OC(C)(C)O[C@@H]1C[C@H]1[C@@H]3C[C@H](F)C4=CC(=O)C=C[C@]4(C)[C@@]3(F)[C@@H](O)C[C@@]12C`, the “activity change, negative = inhibition” value is 7.65%.

Turning to `C/C=C/c1ccc(OC)cc1`, the “activity change, negative = inhibition” value is 15.6%.

As for `NC(=O)C(=O)N/N=C/c1ccc([N+](=O)[O-])o1`, the “activity change, negative = inhibition” value is -11.2%.

Consider `CC[N+](CC)(CCNC(=O)C(=O)NCC[N+](CC)(CC)Cc1ccccc1Cl)Cc1ccccc1Cl`, for which the “activity change, negative = inhibition” value was -7.57%.

For `CCCCCCCCCCCCCCCC[N+](C)(C)CC`, the “activity change, negative = inhibition” value is 9.42%.

For the molecule `C[C@@H]1C[C@H]2[C@@H]3CCC4=CC(=O)C=C[C@]4(C)[C@@]3(F)[C@@H](O)C[C@]2(C)[C@H]1C(=O)CO`, the “activity change, negative = inhibition” value was -0.695%.

Regarding `O=C(O)CNC(=O)c1ccccc1`, the “activity change, negative = inhibition” value is 15.2%.

Consider `C[C@]12C=CC(=O)C=C1[C@@H](F)C[C@@H]1[C@@H]2[C@@H](O)C[C@@]2(C)[C@H]1CC[C@]2(O)C(=O)CO`, for which the “activity change, negative = inhibition” value is 11.2%.

With `C[C@]12C=CC(=O)C=C1CC[C@@H]1[C@@H]2[C@@H](O)C[C@@]2(C)[C@H]1CC[C@]2(O)C(=O)CO`, the “activity change, negative = inhibition” value is 9.89%.

For the molecule `C#C[C@]1(OC(C)=O)CC[C@H]2[C@@H]3CCC4=C[C@@H](OC(C)=O)CC[C@@H]4[C@H]3CC[C@@]21C`, the “activity change, negative = inhibition” value is -17%.

`COc1ccc(CCN2CCC(Nc3nc4ccccc4n3Cc3ccc(F)cc3)CC2)cc1`: the “activity change, negative = inhibition” value is 21.1%.

Regarding `C[n+]1c2cc(N)ccc2cc2ccc(N)cc21` (tested in a mixture with another compound), the “activity change, negative = inhibition” value was -12.5%.

For the molecule `COc1cc(-c2ccc(=O)[nH]n2)ccc1OC(F)F`, the “activity change, negative = inhibition” value was -5.79%.

Consider `CCCCC(=O)O[C@]1(C(=O)CO)CC[C@H]2[C@@H]3CCC4=CC(=O)CC[C@]4(C)[C@H]3[C@@H](O)C[C@@]21C`, for which the “activity change, negative = inhibition” value is 3.32%.

With `CCOc1ccc(Cc2nccc3cc(OCC)c(OCC)cc23)cc1OCC`, the “activity change, negative = inhibition” value is 37.6%.

In the case of `CC1=C(C(=O)OC(C)C)C(c2cccc([N+](=O)[O-])c2)C(C(=O)OC2CN(C(c3ccccc3)c3ccccc3)C2)=C(N)N1` (configuration not stated), the “activity change, negative = inhibition” value was 4.49%.

As to `COc1ccc(/C=C/C(=O)c2ccc(OC)cc2OC)cc1`, the “activity change, negative = inhibition” value is 18.9%.

In the case of `CCN(CC)CCOc1ccc(C(O)(Cc2ccc(Cl)cc2)c2ccc(C)cc2)cc1` (configuration not stated), the “activity change, negative = inhibition” value was 33.8%.

As for `CCCCC1=NC2(CCCC2)C(=O)N1Cc1ccc(-c2ccccc2-c2nn[nH]n2)cc1`, the “activity change, negative = inhibition” value is -0.232%.

As for `CCCCCCCCCCOCC(O)CN` (configuration not stated), the “activity change, negative = inhibition” value was 19.4%.

Regarding `Cc1ccc(C(=O)C(C)CN2CCCCC2)cc1` (configuration not stated), the “activity change, negative = inhibition” value is 6.18%.

As to `Clc1ccc2c(c1)CCc1cccnc1C2=C1CCNCC1`, the “activity change, negative = inhibition” value is -1.47%.

Consider `CCCN1CCCC[C@H]1C(=O)Nc1c(C)cccc1C`, for which the “activity change, negative = inhibition” value is 16.3%.

As to `Oc1cc(O)c2c(c1)O[C@H](c1ccc(O)c(O)c1)[C@H](O)C2`, the “activity change, negative = inhibition” value was -25.7%.

`C[C@]12CCC(=O)C=C1CC[C@H]1[C@@H]3CC[C@](O)(C(=O)CO)[C@@]3(C)C[C@H](O)[C@@]12F`: the “activity change, negative = inhibition” value was 14.3%.

Take `CCCCOc1ccc(OCCCN2CCOCC2)cc1`: the “activity change, negative = inhibition” value is 8.57%.

On to `COC(=O)CCc1ccc(OCC(O)CNC(C)C)cc1` (configuration not stated), for which the “activity change, negative = inhibition” value was 13%.
